HT1080-NT tox = kills 2HG-producing HT-1080-NT fibrosarcoma cells; 1.6% of 360,000 active; HT-1080-NT fibrosarcoma viability, CellTiter-Glo ATP luminescence, 48 h; Potency, µM (series often up to 46.1 µM), for the others: top-dose activity, negative = less viability, actives largely listed as cytotoxic;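 note: NT is the 2HG producing partner of a matched IDH1 knockdown line; potency is the fitted concentration of half-maximal effect; 0% = DMSO-treated cells and -100% = media-only wells without cells; nearly all actives have a fitted effect of over 55% in size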
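A 48-hour cytotoxicity screen used HT-1080-NT cells plated 2 hours before compound delivery. ATP-based CellTiter-Glo luminescence measured viability, normalized to DMSO and no-cell controls.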
IL-1B inflam inh = inflammasome signaling inhibition, IL-1 beta readout. THP-1 LPS/ATP IL-1B secretion, AlphaLISA, 16 h; active compounds read low. AID 743279. activity change, % at 57.5 µM. 4.7% of 360,000 active; in the data active = activity change below about -50%; inconclusive = mostly about -30% to -49%
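THP-1 cells pretreated 1 hr with compounds (up to 57.5 uM final), then stimulated with LPS (250 ng/mL final) plus ATP (1.25 mM final); secreted IL-1B measured by AlphaLISA after 16 hr, decreased signal indicating inhibition.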
TDP1 cell noCPT = qHTS for Inhibitors of human tyrosyl-DNA phosphodiesterase 1 (TDP1): qHTS in cells in absence of CPT | 15% of 420,000 active | AID 686978, 2013 | DT40 Tdp1-/- hTDP1 cells, no CPT, ATP luminescence, 48 h | Potency, µM (doses to about 46.2 µM), for the others: at the top dose activity change, negative = growth inhibition, most hits filed as inhibitors; note: potency is the fitted concentration of half-maximal effect; nearly all actives have a fitted effect of over 55% in size
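Seeded 400 DT40-hTDP1 cells/well (vehicle DMSO, no 20 nM CPT); pinned compounds; ≥48 hr at 37 °C; CellTiter-Glo luminescence as viability measure.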
HT1080 IDH1KD tx = toxicity to HT-1080 IDH1 knockdown cells (counter line); HT-1080 IDH1 knockdown viability, ATP luminescence, 48 h; Potency, µM (titrated, usually from 46.1 µM), without a hit: at the highest dose activity, negative = toxicity, most hits filed as cytotoxic; 2% of 360,000 active; AID 686971;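 note: potency is the fitted concentration of half-maximal effect; 0% = DMSO wells and -100% = cell-free medium wells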
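Viability of IDH1-knockdown HT-1080 fibrosarcoma cells was assessed by CellTiter-Glo after 48 h at 37 °C with titrated compound; concentration-effect curves were classified by fit quality and response size.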
DT40 TDP1 CPT = growth inhibition of DT40 Tdp1-/-;hTDP1 cells with camptothecin (screen for TDP1 inhibitors) | Potency, µM (titrated, usually from 46.2 µM), without a hit: at the top dose activity change, negative = growth inhibition, hits mostly inhibitors | 12% of 420,000 active | AID 686979 | chicken DT40 Tdp1-/-;hTDP1 cells + 20 nM CPT, ATP luminescence, 48 h; note: potency is the fitted concentration of half-maximal effect; nearly all actives have a fitted effect of over 55% in size
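Chicken DT40 Tdp1-/- cells stably complemented with human TDP1 were seeded at 400 cells/well in medium containing 20 nM camptothecin, exposed to pin-transferred compounds, and grown at 37 °C for at least 48 hr. Viability was read as ATP luminescence.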
* hit, by the source's call; ? = inconclusive; · = not tested or not shown. Only some compounds are listed: those with a hit (about 19% of all), similar ones and a draw of the others. Unless noted, calls come from the whole dose curve; as a rule, active = well fitted curve in the direction sought with a large enough effect; inconclusive = small, poorly fitted or top-dose-only effect, or another doubt; inactive = no such curve, though single readings can be large; an effect the other way counts as inactive or inconclusive. Unless noted, % is set by controls: 0 for no effect and ±100 for the full control effect.

SMILES	HT1080-NT tox	IL-1B inflam inh	TDP1 cell noCPT	HT1080 IDH1KD tx	DT40 TDP1 CPT
COc1cc(O)c2c(=O)c(-c3ccc(O[C@@H]4O[C@H](CO)[C@@H](O)[C@H](O)[C@H]4O)cc3)coc2c1	-25%	-26	-8%	-27%	3%
O=C(NCCc1cn[nH]c1)c1ccc2oc(CCc3ccccc3)nc2c1	-1%	10	?	-8%	-22%
O=c1[nH]c(-c2ccc(Cl)cc2)cs1	1%	-55*	-24%	-2%	?
Cc1sc2ncnc(NCC(c3ccccc3)N(C)C)c2c1C (stereo not drawn)	-27%	?	?	-14%	?
CCc1cc2c3c(c(=O)oc2cc1O)CCCC3	-23%	20	?	-24%	?
CCN(CC)S(=O)(=O)c1cccc(NC(=O)c2cccc(S(=O)(=O)N3CCCC3)c2)c1	-8%	-1	16µM*	-18%	?
COc1ccc(NC(=O)CCn2cccc2)cc1	0%	-3	?	-2%	-22%
COc1ccc(-c2cc(C(F)F)n3ncc(C(=O)NCCCN4CCCC4=O)c3n2)cc1	-8%	-25	16µM*	11%	?
Clc1ccccc1N1CCN(c2ncnc3nc[nH]c23)CC1	-8%	17	-15%	-1%	-22%
COCc1c(C(=O)Nc2ccc(C)c(S(=O)(=O)N3CCOCC3)c2)oc2ccccc12	6%	-3	?	-2%	?
CC(Sc1nncs1)C(=O)Nc1ccc(Cl)cn1 (stereo not drawn)	6%	-13	-5%	8%	-11%
CCN(C(=O)C1CCCN(c2ncnc3c2nc2n3CCCCC2)C1)c1cccc(C)c1 (stereo not drawn)	·	·	5.8µM*	·	12µM*
Cn1ccc2c(-c3ccc(F)cc3)cc3c(c21)C1CCC3C1 (stereo not drawn)	0%	16	?	-5%	-26%
CC(C)Cc1ccc(CC(=O)O)cc1	·	·	8%	·	3%
CCn1c2c(c(=O)n3ncc(C(=O)N4CCN(c5ccc(C(C)=O)cc5)CC4)c13)CN(Cc1ccc(OC)cc1)CC2	·	·	2.6µM*	·	4.1µM*
COc1ccc(NC(=O)c2cc([N+](=O)[O-])ccc2N2CCCCC2)cc1OC	-17%	12	?	-27%	21µM*
COc1ccc(C2c3ccc(O)cc3Oc3ncn4nc(-c5cccnc5)nc4c32)cc1OC (stereo not drawn)	16µM*	-25	12µM*	15µM*	?
COc1ccc(CCNC(=O)c2cc([C@@H](NC(=O)OC(C)(C)C)C(C)C)sc2N)cc1OC	-3%	?	18µM*	-1%	16µM*
Cc1nn2c(N3CCOCC3)cc(C(C)C)nc2c1-c1ccccc1	6%	-13	-18%	11%	?
Cc1ccc(NC(=O)Nc2cn(CC(C)C)c(=O)c3ccccc23)cc1N(C)C	·	·	23µM*	·	21µM*
CC(C)c1ccc(C(=O)NCCCN2CCOCC2)cc1	19%	15	16%	8%	-4%
COc1ccc(C=C(C(C)=O)C(C)=O)cc1OC	-19%	-26	?	0%	?
O=C(C1CC1)N1CCN(c2ccc([N+](=O)[O-])cc2-n2cccc2)CC1	-19%	-6	13µM*	-27%	12µM*
CNC(=O)Nc1ccc2nc(C)sc2c1	7%	-10	-15%	5%	-30%
CCOC(=O)[C@]12CCCC=C1N(CCC1=CCCCC1)C(=O)[C@H](CC(=O)NCc1ccc(OC)c(OC)c1)C2	-14%	-14	15µM*	-11%	15µM*
SMILES	HT1080-NT tox	IL-1B inflam inh	TDP1 cell noCPT	HT1080 IDH1KD tx	DT40 TDP1 CPT
CCOC(=O)c1ccc(NC(=S)NCCCN2CCOCC2)cc1	5%	59	0%	8%	-14%
O=C(NCCC(=O)N(CCc1ccccc1)Cc1ccccc1)c1ccccc1Cl	-2%	-19	23µM*	-23%	?
COc1ccc2cc1Oc1ccc(cc1)C[C@H]1c3c(cc(OC)c4c3Oc3c(ccc5c3[C@H](C2)N(C)CC5)O4)CCN1C	-3%	-17	5.2µM*	-2%	5.8µM*
FC(F)(F)c1cc(-c2ccco2)nc(-n2cnc3ccccc32)n1	6%	34	-17%	10%	-13%
COc1ccc2nccc(/C=C/c3ccc(N(C)C)cc3)c2c1	·	·	11µM*	·	?
Cc1cccc(CS(=O)(=O)Cc2ccc(C(=O)NCc3ccc(F)cc3)o2)c1	·	·	?	·	21µM*
Cc1cccc(OCc2nc(C#N)c(N3CCCC3)o2)c1	0%	-55*	-26%	0%	7%
CCc1ccc2c(c1)C(=O)C(=O)N2CC(=O)Nc1ccc(NC(=O)c2ccccn2)cc1	4%	-19	?	-1%	?
CCc1ccc2oc(C(=O)N3CCN(c4ccccc4OC)CC3)cc(=O)c2c1	?	-15	9.2µM*	13µM*	5.2µM*
COc1ccc(OCc2nc3c4c(-c5ccc(OC)cc5)c(-c5ccc(OC)cc5)oc4ncn3n2)cc1	·	·	3%	·	-8%
CN(C(=O)c1ccc(NC(=O)Cc2ccc(NC(=O)C3CCCN(C(=O)C4CCC4)C3)cc2)cc1)C1CCCC1 (stereo not drawn)	0%	6	?	4%	?
COc1cc(CNc2ccccc2SC)cc(OC)c1OC	-30%	-2	21µM*	?	21µM*
CCN(CC(=O)NCc1ccc(Cl)cc1)C(=O)C(C)Sc1ccccc1 (stereo not drawn)	4%	4	-8%	3%	?
O=C(CSc1nc2ccccc2c(=O)[nH]1)N1CCCCC1	-2%	13	1%	-2%	-25%
CC(C)(C)c1ccc(OCCOc2ccc(C(C)(C)C)cc2NC=O)c(NC=O)c1	?	?	21µM*	15µM*	21µM*
CCCCN1C(=O)c2ccc(C(=O)Nc3c(N)n(CCCC)c(=O)n(C)c3=O)cc2C1=O	1%	-14	-6%	1%	2%
CCCCOc1ccc(CNC(=O)C2COc3ccc(OC)cc3C2)cc1 (stereo not drawn)	·	·	?	·	6%
O=C(NCc1ccncc1)C(=O)NCc1ccncc1	-4%	0	-7%	-8%	21%
COC(=O)CCCC1=CC2=C(c3ccccc3)C(=O)C(C)(OC(=O)C3CCCC3)C(=O)C2=CN1C1CCCC1 (stereo not drawn)	-9%	25	16µM*	-16%	?
CCOC(=O)[C@]12CCC=C1N(Cc1ccc(Cl)cc1Cl)C(=O)[C@H](CC(=O)NCc1cccc3ccccc13)C2	-27%	-30	23µM*	-23%	?
COc1cccc(CC2(CO)CCN(Cc3ccc4cccc(F)c4n3)CC2)c1	-9%	-71*	?	-16%	-19%
CC(CN1CCCCC1)NC(=O)c1scnc1-c1ccccc1 (stereo not drawn)	18%	15	-4%	4%	-9%
